The results in this text go back to the supplement of paper PMC7411054.

Holding throughout (details): treatment time: 24 h
In experiment [1] the test system is A549-ACTB-RAB5A. Put plainly: lowest phenotypically active concentration; higher = less potent. The method in brief: (§1)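 Phenotypic activity depended on meeting both a deviation and a reproducibility criterion. The fifteen gene-edited A549, HepG2 and WPMY1 reporter lines were treated at 0.3, 1, 3 or 9 µM for 24 h, four wells each, then imaged live with features normalised to solvent control wells. Deviation required ≥3 of 4 wells past the 95th percentile of control Euclidean distances, and reproducibility a median replicate Pearson correlation above the 95th percentile of non-replicates.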

In experiment [2] the test system is A549-GM130-SQSTM1. The experiment is described as above. In a few lines: as §1
For experiment [3], the system named is A549-TUBA1B-RELA. The description is as above. In a few lines: as §1
In experiment [4] the test system is HepG2-ACTB-RAB5A. The experiment is described as above. In a few lines:
as §1

Experiment [5] relates to WPMY1-CANX-COX4. The description is as above. The method in brief: as §1
Experiment [6] concerns A549-ACTB-RAB5A. Briefly: phenotypically active (imaging signature differs from DMSO and reproducible) at any of 0.3-9 uM (binary (1 = active, 0 = inactive)); higher = active. The method in brief: as §1
Experiment [7] deals with A549-CANX-COX4. Described as above. In a few lines:
as §1

Experiment [8] deals with A549-GM130-SQSTM1. The description is as above. In a few lines:
as §1

Experiment [9] concerns A549-TP53BP1-CLTA. The experiment is described as above. In a few lines: as §1
Experiment [10] deals with A549-TUBA1B-RELA. The experiment is described as above. The method in brief: as §1
The subject of experiment [11] is HepG2-ACTB-RAB5A. The experiment is described as above. In a few lines:
as §1

The test system of experiment [12] is HepG2-CANX-COX4. Described as above. The method in brief:
as §1

The test system of experiment [13] is HepG2-GM130-SQSTM1. The description is as above. In a few lines:
as §1

In experiment [14] the test system is HepG2-TP53BP1-CLTA. Described as above. In a few lines: as §1
For experiment [15], the system named is HepG2-TUBA1B-RELA. The description is as above. In a few lines: as §1
The subject of experiment [16] is WPMY1-ACTB-RAB5A. The experiment is described as above. In a few lines:
as §1

Experiment [17] concerns WPMY1-CANX-COX4. The experiment is described as above. The method in brief: as §1
The test system of experiment [18] is WPMY1-GM130-SQSTM1. Described as above. The method in brief: as §1
The subject of experiment [19] is WPMY1-TP53BP1-CLTA. The experiment is described as above. The method in brief:
as §1

Experiment [20] concerns WPMY1-TUBA1B-RELA. Described as above. In a few lines:
as §1

For `CSc1ccc2c(c1)N(CCC1CCCCN1C)c1ccccc1S2` (stereo unspecified) [thioridazine], the “lowest phenotypically active concentration” value in [1] turned out to be 3 µM; in experiment [2] it was 3 µM; in experiment [3], 3 µM; in [4] it was 9 µM; in [5] it was 9 µM. Also, the phenotypically active in experiment [6] was 1 (active); in experiment [7] it was 0 (inactive); in experiment [8], 1 (active); in experiment [9] it was 1 (active); in experiment [10], 1 (active); in experiment [11], 1 (active). In addition, the phenotypically active in experiment [12], in experiment [13], in experiment [14], in [15], in [16] and in [17] was 1 (active) throughout. Moreover, the phenotypically active in experiment [18], in experiment [19] and in experiment [20] was 1 (active) throughout.

Turning to `Clc1ccccc1C(c1ccccc1)(c1ccccc1)n1ccnc1` [Clotrimazole], the “lowest phenotypically active concentration” value in experiment [1], in experiment [2], in experiment [4] and in experiment [5] was 9 µM throughout. The phenotypically active in experiment [6] was 1 (active); in [7], 0 (inactive); in [8] it was 1 (active); in experiment [9] it was 1 (active); in experiment [10], 0 (inactive); in experiment [11] it was 1 (active). Moreover, the phenotypically active in experiment [12] was 1 (active); in experiment [13], 0 (inactive); in experiment [14] it was 0 (inactive); in [15], 0 (inactive); in [16], 0 (inactive); in experiment [17] it was 1 (active). The phenotypically active in experiment [18] was 1 (active); in experiment [19] it was 0 (inactive); in experiment [20] it was 0 (inactive).

`C[C@]1(O)C[C@@H](c2nc(-c3ccc4ccc(-c5ccccc5)nc4c3)c3c(N)nccn32)C1` [linsitinib]: the “lowest phenotypically active concentration” value in experiment [1] is 1 µM; in [2], at most 0.3 µM; in experiment [3], 3 µM; in experiment [4] it was 9 µM; in [5], 9 µM. Further, the phenotypically active is 1 (active) in experiment [6]; 0 (inactive) in [7]; 1 (active) in experiment [8]; 1 (active) in [9]; 1 (active) in [10]; 1 (active) in experiment [11]. Besides, the phenotypically active in experiment [12], in [13], in [14], in experiment [15], in experiment [16] and in experiment [17] was 1 (active) each time. The phenotypically active in [18] was 1 (active); in experiment [19], 1 (active); in experiment [20], 0 (inactive).

In the case of `CNCCC(Oc1ccc(C(F)(F)F)cc1)c1ccccc1` (stereo unspecified) [fluoxetine], the “lowest phenotypically active concentration” value in experiment [1] came to 3 µM; in experiment [2] it was 9 µM; in experiment [3] it was 3 µM. Besides, the phenotypically active in [6] was 1 (active); in experiment [7], 0 (inactive); in experiment [8], 1 (active); in experiment [9] it was 1 (active); in experiment [10], 1 (active); in experiment [11] it was 0 (inactive). Further, the phenotypically active in experiment [12] was 0 (inactive); in [13], 0 (inactive); in experiment [14] it was 1 (active); in [15] it was 1 (active); in [16] it was 0 (inactive); in [17] it was 0 (inactive). The figures for the phenotypically active in experiment [18], in experiment [19] and in experiment [20] were 1 (active), 0 (inactive) and 0 (inactive), respectively.

In the case of `COc1ccc(CNC(=O)Nc2ncc([N+](=O)[O-])s2)cc1`, the “lowest phenotypically active concentration” value in experiment [1], in experiment [2], in experiment [3] and in [5] was 9 µM throughout. Moreover, the phenotypically active in [6] was 1 (active); in experiment [7] it was 0 (inactive); in experiment [8], 1 (active); in experiment [9], 1 (active); in experiment [10] it was 1 (active); in [11] it was 0 (inactive). The phenotypically active in [12] was 0 (inactive); in [13], 0 (inactive); in [14] it was 0 (inactive); in experiment [15], 0 (inactive); in experiment [16] it was 0 (inactive); in [17], 1 (active). The phenotypically active in experiment [18] is 1 (active); in experiment [19], 1 (active); in experiment [20], 0 (inactive).
